Laboratory results reported in PubChem BioAssay.
Activity calls are given as the source filed them.

Columns and labels:
[1] = E. coli DRC41 culture turbidity changes, primary screen, E. coli filamentation inducer project, strain DRC41, OD650, 48 h (AID 1152);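 note: E. coli MC1000 strain DRC41 lacking acrAB efflux pump and sulA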; conditions: E. coli DRC41 (acrAB sulA), higher = more signal, called active from +8 up or from −8 down
[2] = small-molecule binders of probe aLefty1, primary screen, biochemical, small-molecule microarray, 635/667 nm fluorescence (AID 1153); conditions: higher = more signal;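 note: score merges spot fluorescence with signal-to-noise ratio from the scanned slide images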
[3] = PSAC antagonists in infected red cells, primary screen, cell-based, P. falciparum Indochina, OD700, 1 h (AID 1154); conditions: P. falciparum Indochina infected RBC osmotic lysis, higher = more signal, called active from +8 up or from −8 down
[4] = PSAC antagonists in infected red cells, primary screen, cell-based, P. falciparum Indochina, OD700, 2 h (AID 1155);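 note: lysis reports solute entry through the parasite surface anion channel PSAC; channel blockers reduce lysis of infected cells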; conditions: P. falciparum Indochina infected erythrocytes, osmotic lysis OD700; higher = more signal, called active from +8 up or from −8 down
[5] = osmotic lysis modulators in infected erythrocytes, primary screen, PSAC antagonist project, cell-based, P. falciparum Indochina, OD700, 3 h (AID 1156); conditions: higher = more signal, called active from +8 up or from −8 down
[6] = PSAC antagonists in infected red cells, primary screen, cell-based, P. falciparum Indochina, OD700, 18 h (AID 1157); conditions: P. falciparum Indochina infected erythrocytes, osmotic lysis OD700, 18 h; higher = more signal, called active from +8 up or from −8 down
[7] = modulators of S6 phosphorylation in cells, primary screen, cell-based, A549, cytoblot, luminescence, serum-stimulated (AID 1158); conditions: A549 phospho-S6 cytoblot, 5 h, higher = more signal;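 note: serum-stimulated A549 lung adenocarcinoma cells; signal is phosphorylated S6 detected by cytoblot immunostaining with HRP secondary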
[8] = biological target: NADPH oxidase 2 (Homo sapiens) (UniProt P04839); experiment: NOX2-dependent H2O2 signal modulators, primary screen, NOX inhibitor project, cell-based, HEK293-NOX2, PMA-stimulated, Amplex Red fluorescence (AID 1159); conditions: 45 min, higher = more signal, called active from +8 up or from −8 down; note: test concentration not given here
Chain of NADPH oxidase 2 (Homo sapiens) (P04839 whole entry, looked up): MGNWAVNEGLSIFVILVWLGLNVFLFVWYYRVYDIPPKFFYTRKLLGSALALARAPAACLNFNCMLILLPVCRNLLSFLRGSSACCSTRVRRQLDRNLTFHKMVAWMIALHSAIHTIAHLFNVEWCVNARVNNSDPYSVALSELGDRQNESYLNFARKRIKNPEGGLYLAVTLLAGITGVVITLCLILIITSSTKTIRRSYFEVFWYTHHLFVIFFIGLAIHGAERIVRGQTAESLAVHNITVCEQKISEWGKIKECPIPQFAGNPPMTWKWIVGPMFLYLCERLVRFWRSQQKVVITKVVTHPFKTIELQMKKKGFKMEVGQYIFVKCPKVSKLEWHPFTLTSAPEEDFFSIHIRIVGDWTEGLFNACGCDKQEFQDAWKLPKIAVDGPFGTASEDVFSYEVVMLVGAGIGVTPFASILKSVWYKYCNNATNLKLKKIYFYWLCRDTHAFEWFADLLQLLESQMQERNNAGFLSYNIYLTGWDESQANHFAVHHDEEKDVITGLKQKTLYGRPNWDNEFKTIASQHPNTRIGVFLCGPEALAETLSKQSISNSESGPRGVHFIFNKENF

[9] = biological target: NADPH oxidase 4 (Homo sapiens) (UniProt Q9NPH5); experiment: NOX4-dependent H2O2 signal modulators, primary screen, NOX inhibitor project, cell-based, HEK293-NOX4, tetracycline-induced, Amplex Red fluorescence (AID 1160); conditions: 45 min, higher = more signal, called active from +8 up or from −8 down
Chain of NADPH oxidase 4 (Homo sapiens) (Q9NPH5 whole entry, looked up): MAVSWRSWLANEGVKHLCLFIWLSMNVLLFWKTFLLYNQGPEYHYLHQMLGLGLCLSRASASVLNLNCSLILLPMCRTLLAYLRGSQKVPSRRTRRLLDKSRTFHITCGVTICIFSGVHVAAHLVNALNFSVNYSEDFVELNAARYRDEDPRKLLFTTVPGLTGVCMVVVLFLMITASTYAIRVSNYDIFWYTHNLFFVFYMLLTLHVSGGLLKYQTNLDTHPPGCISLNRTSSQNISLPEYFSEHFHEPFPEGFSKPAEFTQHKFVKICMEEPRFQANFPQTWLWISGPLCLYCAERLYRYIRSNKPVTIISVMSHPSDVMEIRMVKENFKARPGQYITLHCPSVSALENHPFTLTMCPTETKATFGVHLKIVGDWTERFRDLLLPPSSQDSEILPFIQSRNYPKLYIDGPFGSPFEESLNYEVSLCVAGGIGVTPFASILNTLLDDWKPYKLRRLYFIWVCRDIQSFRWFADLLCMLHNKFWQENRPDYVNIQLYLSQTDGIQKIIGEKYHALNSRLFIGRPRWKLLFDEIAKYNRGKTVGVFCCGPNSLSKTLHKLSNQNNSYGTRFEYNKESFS

[10] = biological target: NADPH oxidase 5 (Homo sapiens) (UniProt Q96PH1); experiment: NOX5-dependent H2O2 signal modulators, primary screen, NOX inhibitor project, cell-based, HEK293-NOX5, Amplex Red fluorescence (AID 1161); conditions: HEK293-NOX5, ionomycin, 45 min, higher = more signal
Chain of NADPH oxidase 5 (Homo sapiens) (Q96PH1 whole entry, looked up): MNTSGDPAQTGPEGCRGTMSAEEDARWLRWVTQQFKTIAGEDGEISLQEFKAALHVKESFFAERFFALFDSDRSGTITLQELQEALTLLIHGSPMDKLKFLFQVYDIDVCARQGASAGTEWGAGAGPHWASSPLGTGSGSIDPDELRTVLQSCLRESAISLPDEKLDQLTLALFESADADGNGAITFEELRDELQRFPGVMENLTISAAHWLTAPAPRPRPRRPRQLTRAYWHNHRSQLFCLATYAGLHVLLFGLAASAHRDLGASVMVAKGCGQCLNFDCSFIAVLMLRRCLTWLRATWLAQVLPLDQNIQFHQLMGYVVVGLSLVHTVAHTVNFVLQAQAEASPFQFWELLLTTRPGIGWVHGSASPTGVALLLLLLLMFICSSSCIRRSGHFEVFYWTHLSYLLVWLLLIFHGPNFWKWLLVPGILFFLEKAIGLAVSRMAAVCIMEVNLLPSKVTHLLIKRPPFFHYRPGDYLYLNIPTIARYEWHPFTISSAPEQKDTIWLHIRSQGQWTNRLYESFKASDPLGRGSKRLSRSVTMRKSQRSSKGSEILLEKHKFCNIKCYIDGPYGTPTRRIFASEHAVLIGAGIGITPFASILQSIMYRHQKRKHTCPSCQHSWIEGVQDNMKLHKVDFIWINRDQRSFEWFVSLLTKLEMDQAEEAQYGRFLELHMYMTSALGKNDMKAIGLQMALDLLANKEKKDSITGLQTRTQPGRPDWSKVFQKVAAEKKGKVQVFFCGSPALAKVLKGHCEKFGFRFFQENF

Structure (SMILES)	z-score [1]	composite z-score [2]	z-score [3]	z-score [4]	z-score [5]	z-score [6]	z-score [7]	z-score [8]	z-score [9]	z-score [10]
[N-]=[N+]=Nc1ccccc1C[C@@]1(C(=O)NCc2ccccc2)N=C(c2ccc(OCCCO)cc2)O[C@@H]1c1ccccc1N=[N+]=[N-]	0.0484 (inactive)	0.399	31.4 (active)	24.3 (active)	2.08 (inactive)	0.984 (inactive)	1.38	-4.79 (inactive)	-2.16 (inactive)	-1.67
COCCOC(=O)N1C(=O)[C@@]2(c3ccccc31)[C@H](C(=O)N1CCN(c3ncccn3)CC1)[C@H]1C(=O)O[C@H](c3ccccc3)[C@H](c3ccccc3)N1[C@@H]2c1ccccc1OCCO	2.86 (inactive)	0.867	10 (active)	1.18 (inactive)	-0.427 (inactive)	0.0951 (inactive)	1.89	0.89 (inactive)	1.09 (inactive)	0.791
CCCC=C(CCC)[C@@H](NC(=O)c1ccc(C(F)(F)F)cc1)c1ccc(C(F)(F)F)cc1	-1.35 (inactive)	0.792	1.23 (inactive)	0.588 (inactive)	-0.957 (inactive)	1.25 (inactive)	-0.523	-0.0499 (inactive)	-0.414 (inactive)	2.97
C[C@@H]1ON(c2ccc(I)cc2)[C@H](c2cccc(NC(=O)OCC3c4ccccc4-c4ccccc43)c2)[C@H]1C(=O)N1C(=O)OC[C@H]1Cc1ccccc1	1.26 (inactive)	0.185	-0.261 (inactive)	0.755 (inactive)	0.0181 (inactive)	0.0584 (inactive)	-0.447	-0.143 (inactive)	-2.58 (inactive)	-2.6
C=CCC(OC(C)=O)[C@@H]1[C@@H](N(Cc2ccc(-c3cccc(C(F)(F)F)c3)o2)C(=O)Cc2ccc(F)cc2)c2cc(OCCCO)ccc2N1C(=O)Cc1ccc2ccccc2c1 (stereo not given in full)	-0.985 (inactive)	0.0919	1.1 (inactive)	0.135 (inactive)	-0.554 (inactive)	-0.135 (inactive)	-0.37	-1.03 (inactive)	0.896 (inactive)	0.736
OCCCC1=CC(c2ccc(CN3CCCC3)cc2)N(Cc2cccc(OC(F)(F)F)c2)CC1 (stereo not given)	-2.64 (inactive)	0.286	3.61 (inactive)	0.935 (inactive)	0.524 (inactive)	0.749 (inactive)	-0.791	-5.61 (inactive)	-2.06 (inactive)	-2.16
COC(=O)[C@]1(CCC(=O)OC(C)(C)C)N=C(c2ccc(OCCCO)cc2)O[C@@H]1c1ccccc1N=[N+]=[N-]	-0.725 (inactive)	0.0591	30.9 (active)	25.9 (active)	1.64 (inactive)	5.32 (inactive)	-0.328	-1.41 (inactive)	-0.601 (inactive)	-2.4
COc1ccc(C(=O)Nc2cccc(CN3C(=O)[C@@]4(O[C@@H](CC(=O)N5CCC[C@H]5CO)[C@H]([Si](C)(C)c5ccc(OC)cc5)[C@H]4C)c4ccccc43)c2)cc1	-0.184 (inactive)	-0.06	4.51 (inactive)	1.32 (inactive)	0.691 (inactive)	0.696 (inactive)	1.31	1.24 (inactive)	0.982 (inactive)	4.72
CCCN1C(=O)[C@]2(CCC(=O)OC(C)(C)C)N=C(c3ccc(OCCCO)cc3)O[C@@H]2c2ccccc21	0.239 (inactive)	0.26	34.1 (active)	36.8 (active)	2.57 (inactive)	8.76 (active)	-0.0347	-3.07 (inactive)	-0.483 (inactive)	-1.51
C=C1C(=O)C=C2CN(C(=O)c3ccccc3)[C@@](Cc3ccc(OC)cc3)(C(=O)OC)[C@@H]12	-1.79 (inactive)	1.46	2.02 (inactive)	0.368 (inactive)	0.218 (inactive)	1.23 (inactive)	-0.0615	0.427 (inactive)	1.1 (inactive)	2.68
CCCCCC1=C2CNC(CC(C)C)(C(=O)OC)C=C2C(C)C1=O (stereo not given)	-1.07 (inactive)	0.172	1.5 (inactive)	-0.602 (inactive)	0.836 (inactive)	0.347 (inactive)	-0.245	-0.0792 (inactive)	-0.636 (inactive)	-2.61
COc1ccc(C(O)C2C=CC3C(=O)N(c4ccccc4)C(=O)C3N2Nc2ccc(C#N)cc2)cc1OCc1ccccc1 (stereo not given)	-1.37 (inactive)	0.482	9.41 (active)	2.2 (inactive)	0.918 (inactive)	1.27 (inactive)	-0.98	-1.69 (inactive)	-2.41 (inactive)	-2.45
CC(C)c1nc2cc(Br)ccc2c(=O)o1	0.537 (inactive)	0.202	2.79 (inactive)	0.153 (inactive)	0.958 (inactive)	0.303 (inactive)	-0.228	-0.421 (inactive)	-0.0107 (inactive)	0.118
C=CCC(OC(C)=O)[C@@H]1[C@@H](N(Cc2cccc3ccccc23)C(=O)Cc2ccc(OC)cc2)c2cc(OCCCO)ccc2N1C(=O)c1ccc2ccccc2c1 (stereo not given in full)	0.808 (inactive)	0.147	0.79 (inactive)	-0.443 (inactive)	-0.214 (inactive)	-0.691 (inactive)	1.2	-2.11 (inactive)	-1.24 (inactive)	-0.827
CCCCC(O)C1C=CC2C(=O)N(c3ccccc3)C(=O)C2N1Nc1ccc(C#N)cc1 (stereo not given)	-0.964 (inactive)	0.598	16.7 (active)	2.94 (inactive)	2.36 (inactive)	1.39 (inactive)	-0.809	-0.444 (inactive)	-4.26 (inactive)	-1.98
O=C(NCCN1CCOCC1)[C@@H]1c2ccccc2C(=O)N(Cc2ccc(OC(F)(F)F)cc2)[C@H]1c1ccc(CO)cc1	-0.288 (inactive)	-0.222	1.09 (inactive)	0.655 (inactive)	1.74 (inactive)	-0.161 (inactive)	-0.219	0.134 (inactive)	0.891 (inactive)	2.07
COc1ccc([Si](C)(C)[C@H]2[C@H](CC(=O)N3Cc4ccccc4C[C@H]3CO)O[C@@]3(C(=O)N(C)c4ccccc43)[C@@H]2C)cc1	-0.614 (inactive)	0.384	13.2 (active)	1.16 (inactive)	2.37 (inactive)	-0.925 (inactive)	0.867	-3.27 (inactive)	-1.45 (inactive)	-1.91
O=C1NC(=O)C2C1C=CC(C(O)c1ccc(B(O)O)cc1)N2Nc1ccc(Cl)cc1Cl (stereo not given)	-2.48 (inactive)	0.199	1.8 (inactive)	0.917 (inactive)	-0.577 (inactive)	0.654 (inactive)	-1.07	-2.66 (inactive)	-5.04 (inactive)	-6.42
O=C(NCc1ccccc1)[C@@H]1c2ccccc2C(=O)N(Cc2ccc(OC(F)(F)F)cc2)[C@H]1c1ccc(CO)cc1	0.39 (inactive)	0.656	3.9 (inactive)	0.566 (inactive)	1.56 (inactive)	0.158 (inactive)	0.503	-3.06 (inactive)	0.263 (inactive)	0.401
O=C1[C@H]2C=C(I)[C@H](C[C@@H]2OCCCCCCO)[C@@]12CO2	-1.02 (inactive)	0.0834	5.11 (inactive)	0.713 (inactive)	0.487 (inactive)	0.035 (inactive)	-0.251	-0.212 (inactive)	0.645 (inactive)	-1.22
COC(=O)C(CC#Cc1ccc2c(c1)[C@]1(C(=O)N2)[C@H](C(=O)N2CCc3cc(OC)c(OC)cc3C2)[C@H]2C(=O)O[C@H](c3ccccc3)[C@H](c3ccccc3)N2[C@@H]1c1ccccc1OCCO)C(=O)OC	0.113 (inactive)	0.0429	2.85 (inactive)	1.76 (inactive)	0.848 (inactive)	1.08 (inactive)	-0.416	2.02 (inactive)	0.405 (inactive)	1.9
CN(C)CCCC[C@@H]1NC(=O)[C@H]2C[C@@H](C(=O)O)[C@@H](c3ccc(O)cc3)N2C1=O	2.2 (inactive)	2.57	3.21 (inactive)	0.73 (inactive)	-2.43 (inactive)	-0.849 (inactive)	0.651	0.485 (inactive)	-1.06 (inactive)	1.4
O=C1O[C@@H](c2ccccc2)[C@@H](c2ccccc2)N2[C@@H](c3ccc(OCCO)cc3)[C@]3(C(=O)Nc4ccc(C#CC5(O)CCCCCC5)cc43)[C@@H](C(=O)Nc3nc4ccccc4s3)[C@H]12	0.219 (inactive)	-0.0061	2.63 (inactive)	1.76 (inactive)	0.626 (inactive)	1.96 (inactive)	0.693	1.2 (inactive)	-1.33 (inactive)	0.52
CO[C@H]1O[C@H](CO)[C@@H](OC(=O)Nc2ccccc2-c2ccccc2)[C@H](OC(=O)Nc2ccccc2)[C@H]1OC(=O)Nc1ccccc1	0.299 (inactive)	0.0405	2.62 (inactive)	0.772 (inactive)	0.375 (inactive)	0.521 (inactive)	0.144	-1.62 (inactive)	-1.72 (inactive)	-1.4
